# Measured values published in PubChem BioAssay AID1159580 (chemical genetic matrix, 2015).
# The whole screen tested about 5,500 compounds, of which about 2,000 (36%) were called active. Inconclusive results (about 18%) are left out. The list shows a part of the results. Values without a mark were called inactive. Cut-off read from the data, not from the text of the source: active = normalized growth mostly below about 0.91 (no sharp cut-off); inconclusive = no clear call, values can overlap the other calls; inactive = mostly above about 0.92.
# Experiment: chemical genetic growth profiling, strain panel (AID 1159580);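 note: tested at 20 µM; growth read once vehicle control cultures reached saturation at 30 °C; 1 = growth at the plate median or of vehicle wells; lower values mean less growth of the strain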
# Details: S. cerevisiae deletion strains, growth OD
# [1] = locus YAL040C, strain CLN3, stronger effect = lower value
# [2] = locus YCL061C, strain MRC1 (second series), stronger effect = lower value
# [3] = locus YDR363W, strain ESC2, stronger effect = lower value
# [4] = locus YER002W, strain NOP16, stronger effect = lower value
# [5] = locus YMR307W, strain GAS1, stronger effect = lower value
# [6] = locus YNL153C, strain GIM3, stronger effect = lower value
# [7] = locus YNL175C, strain NOP13, stronger effect = lower value
# [8] = locus YNL197C, strain WHI3, stronger effect = lower value
# [9] = locus YNL224C, strain SQS1, stronger effect = lower value
# [10] = locus YOR083W, strain WHI5 (second series), stronger effect = lower value
# [11] = locus YPL055C, strain LGE1, stronger effect = lower value
# [12] = locus YPL241C, strain CIN2, stronger effect = lower value
# [13] = locus YAR019C, strain CDC15, stronger effect = lower value
# [14] = locus YBL105C, strain PKC1, stronger effect = lower value
# [15] = locus YBR135W, strain CKS1, stronger effect = lower value
# [16] = locus YBR136W, strain MEC1, stronger effect = lower value
# [17] = locus YBR160W, strain CDC28, stronger effect = lower value
# [18] = locus YDL017W, strain CDC7, stronger effect = lower value
# [19] = locus YDL028C, strain MPS1, stronger effect = lower value
# [20] = locus YDL101C, strain DUN1, stronger effect = lower value
# [21] = locus YDL108W, strain KIN28, stronger effect = lower value
# [22] = locus YDL132W, strain cdc53, stronger effect = lower value
# [23] = locus YDL214C, strain PRR2, stronger effect = lower value
# [24] = locus YDR052C, strain DBF4, stronger effect = lower value
# [25] = locus YDR054C, strain cdc34, stronger effect = lower value
# [26] = locus YDR226W, strain ADK1, stronger effect = lower value
# [27] = locus YDR477W, strain SNF1, stronger effect = lower value
# [28] = locus YER123W, strain YCK3, stronger effect = lower value
# [29] = locus YER133W, strain GLC7, stronger effect = lower value
# [30] = locus YFL009W, strain cdc4, stronger effect = lower value
# [31] = locus YFL029C, strain CAK1, stronger effect = lower value
# [32] = locus YFR003C, strain YPI1, stronger effect = lower value
# [33] = locus YFR019W, strain FAB1, stronger effect = lower value
# [34] = locus YFR028C, strain CDC14, stronger effect = lower value
# [35] = locus YGR040W, strain KSS1, stronger effect = lower value
# [36] = locus YGR052W, strain FMP48, stronger effect = lower value
# [37] = locus YGR092W, strain DBF2, stronger effect = lower value
# [38] = locus YHR030C, strain SLT2, stronger effect = lower value
# [39] = locus YHR079C, strain IRE1, stronger effect = lower value
# [40] = locus YHR082C, strain KSP1, stronger effect = lower value
# [41] = locus YHR205W, strain SCH9, stronger effect = lower value
# [42] = locus YIL147C, strain SLN1, stronger effect = lower value
# [43] = locus YJL095W, strain BCK1, stronger effect = lower value
# [44] = locus YJL128C, strain PBS2, stronger effect = lower value
# [45] = locus YJL157C, strain FAR1, stronger effect = lower value
# [46] = locus YJR016C, strain ILV3, stronger effect = lower value
# [47] = locus YJR066W, strain TOR1 (second series), stronger effect = lower value
# [48] = locus YJR066W, strain TOR1, stronger effect = lower value
# [49] = locus YKL048C, strain ELM1, stronger effect = lower value
# [50] = locus YKL067W, strain YNK1, stronger effect = lower value
# [51] = locus YKL101W, strain HSL1, stronger effect = lower value
# [52] = locus YKL193C, strain SDS22, stronger effect = lower value
# [53] = locus YKL203C, strain TOR2, stronger effect = lower value
# [54] = locus YLR113W, strain HOG1, stronger effect = lower value
# [55] = locus YLR133W, strain CKI1, stronger effect = lower value
# [56] = locus YLR403W, strain SFP1, stronger effect = lower value
# [57] = locus YML070W, strain DAK1, stronger effect = lower value
# [58] = locus YMR001C, strain CDC5, stronger effect = lower value
# [59] = locus YMR205C, strain PFK2 (second series), stronger effect = lower value
# [60] = locus YMR277W, strain FCP1, stronger effect = lower value
# [61] = locus YNL006W, strain LST8, stronger effect = lower value
# [62] = locus YNL020C, strain ARK1, stronger effect = lower value
# [63] = locus YNL161W, strain CBK1, stronger effect = lower value
# [64] = locus YNL183C, strain NPR1, stronger effect = lower value
# [65] = locus YNL207W, strain RIO2, stronger effect = lower value
# [66] = locus YNL222W, strain SSU72, stronger effect = lower value
# [67] = locus YNL307C, strain MCK1 (second series), stronger effect = lower value
# [68] = locus YOL078W, strain AVO1, stronger effect = lower value
# [69] = locus YOL136C, strain PFK27, stronger effect = lower value
# [70] = locus YOR061W, strain CKA2, stronger effect = lower value
# [71] = locus YOR119C, strain RIO1, stronger effect = lower value
# [72] = locus YOR231W, strain MKK1, stronger effect = lower value
# [73] = locus YOR329C, strain SCD5, stronger effect = lower value
# [74] = locus YPL031C, strain PHO85, stronger effect = lower value
# [75] = locus YPL153C, strain RAD53, stronger effect = lower value
# [76] = locus YPL204W, strain HRR25, stronger effect = lower value
# [77] = locus YPL209C, strain IPL1, stronger effect = lower value
# [78] = locus YPL256C, strain CLN2, stronger effect = lower value
# [79] = locus YPR025C, strain CCL1, stronger effect = lower value
# [80] = locus YPR106W, strain ISR1, stronger effect = lower value
# [81] = locus YPR111W, strain DBF20, stronger effect = lower value
# [82] = strain NNK1, stronger effect = lower value
# [83] = strain TSCII, stronger effect = lower value
compound,measurement,setting,value
NC(=O)c1ncn(C2OC(CO)C(O)C2O)n1 (stereo unspecified),normalized growth,[1],1.01
same,normalized growth,[2],1
same,normalized growth,[3],1
same,normalized growth,[4],0.996
same,normalized growth,[5],1.01
same,normalized growth,[6],1.03
same,normalized growth,[7],1.01
same,normalized growth,[8],1.01
same,normalized growth,[9],1.02
same,normalized growth,[10],1.02
same,normalized growth,[11],1
COc1cc2c(CCNC(C)=O)c[nH]c2cc1Cl,normalized growth,[1],0.983
same,normalized growth,[3],1.03
same,normalized growth,[4],0.956
same,normalized growth,"locus YGR078C, strain PAC10, stronger effect = lower value",1.01
same,normalized growth,[5],1.01
same,normalized growth,[6],0.926
same,normalized growth,[7],0.989
same,normalized growth,[8],0.989
same,normalized growth,[9],1
same,normalized growth,"locus YNL322C, strain KRE1, stronger effect = lower value",0.998
same,normalized growth,[10],1.03
same,normalized growth,[12],0.996
O=S1(=O)N(CCN2CC=C(c3c[nH]c4cc(F)ccc34)CC2)c2cccc3c2N1CCC3,normalized growth,[1],0.981
same,normalized growth,[2],0.987
same,normalized growth,[3],0.997
same,normalized growth,"locus YJR075W, strain HOC1, stronger effect = lower value",1
same,normalized growth,[6],0.851
same,normalized growth,[7],0.987
same,normalized growth,[8],0.994
same,normalized growth,[9],1.02
same,normalized growth,[10],0.958
same,normalized growth,[11],0.951
same,normalized growth,[12],0.977
N#CC(C#N)=Cc1c(-c2ccccc2Cl)[nH]c2ccccc12,normalized growth,[13],0.968
same,normalized growth,[14],0.962
same,normalized growth,[15],0.965
same,normalized growth,[16],0.97
same,normalized growth,[17],0.969
same,normalized growth,[18],0.976
same,normalized growth,[19],0.972
same,normalized growth,[20],0.973
same,normalized growth,[21],0.975
same,normalized growth,[22],0.969
same,normalized growth,[23],0.919
same,normalized growth,[24],0.98
same,normalized growth,[25],0.931
same,normalized growth,[26],0.956
same,normalized growth,[27],0.901
same,normalized growth,[28],0.889
same,normalized growth,[29],0.93
same,normalized growth,[30],0.955
same,normalized growth,[31],0.96
same,normalized growth,[32],0.976
same,normalized growth,[33],0.924
same,normalized growth,[34],0.965
same,normalized growth,[35],0.907
same,normalized growth,[36],0.942
same,normalized growth,[37],0.938
same,normalized growth,[38],0.654 (active)
same,normalized growth,[39],0.812
same,normalized growth,[40],0.932
same,normalized growth,[41],0.836
same,normalized growth,[42],0.971
same,normalized growth,[43],0.822
same,normalized growth,[44],0.958
same,normalized growth,[45],0.923
same,normalized growth,[46],0.956
same,normalized growth,[47],0.897
same,normalized growth,[48],0.902
same,normalized growth,[49],0.926
same,normalized growth,[50],0.918
same,normalized growth,[51],0.899
same,normalized growth,[52],0.967
same,normalized growth,[53],0.961
same,normalized growth,[54],0.821 (active)
same,normalized growth,[55],0.905
same,normalized growth,[56],0.904
same,normalized growth,[57],0.886
same,normalized growth,[58],0.969
same,normalized growth,[59],0.919
same,normalized growth,[60],0.967
same,normalized growth,[61],0.96
same,normalized growth,[62],0.882
same,normalized growth,[63],0.966
same,normalized growth,[64],0.853
same,normalized growth,[65],0.974
same,normalized growth,[66],0.967
same,normalized growth,[67],0.84
same,normalized growth,[68],0.962
same,normalized growth,[69],0.87
same,normalized growth,[70],0.897
same,normalized growth,[71],1
same,normalized growth,[72],0.867
same,normalized growth,[73],0.968
same,normalized growth,[74],0.907
same,normalized growth,[75],0.905
same,normalized growth,[76],0.884
same,normalized growth,[77],0.973
same,normalized growth,[78],0.779 (active)
same,normalized growth,[79],0.961
same,normalized growth,[80],0.954
same,normalized growth,[81],0.927
same,normalized growth,[82],0.959
same,normalized growth,[83],0.964
O=C(Nc1cc(Cl)ccc1O)c1ccccc1CSc1ccc(Cl)cc1,normalized growth,[13],0.977
same,normalized growth,[14],0.984
same,normalized growth,[15],0.985
same,normalized growth,[16],0.98
same,normalized growth,[17],0.979
same,normalized growth,[18],0.986
same,normalized growth,[19],0.985
same,normalized growth,[20],0.989
same,normalized growth,[21],0.981
same,normalized growth,[22],0.988
same,normalized growth,[23],0.823
same,normalized growth,[24],0.983
same,normalized growth,[25],0.979
same,normalized growth,[26],0.976
same,normalized growth,[27],0.8
same,normalized growth,[28],0.749
same,normalized growth,[29],0.839
same,normalized growth,[30],0.981
same,normalized growth,[31],0.977
same,normalized growth,[32],0.979
same,normalized growth,[33],0.753 (active)
same,normalized growth,[34],0.986
same,normalized growth,[35],0.794
same,normalized growth,[36],0.685
same,normalized growth,[37],0.571
same,normalized growth,[38],0.29 (active)
same,normalized growth,[39],0.683
same,normalized growth,[40],0.652
same,normalized growth,[41],0.785
same,normalized growth,[42],0.981
same,normalized growth,[43],0.502
same,normalized growth,[44],0.922
same,normalized growth,[45],0.783
same,normalized growth,[46],0.987
same,normalized growth,[47],0.765
same,normalized growth,[48],0.647
same,normalized growth,[49],0.888
same,normalized growth,[50],0.835
same,normalized growth,[51],0.633 (active)
same,normalized growth,[52],0.988
same,normalized growth,[53],0.784
same,normalized growth,[54],0.52 (active)
same,normalized growth,[55],0.776
same,normalized growth,[56],0.763
same,normalized growth,[57],0.714
same,normalized growth,[58],0.981
same,normalized growth,[59],0.851
same,normalized growth,[60],0.983
same,normalized growth,[61],0.98
same,normalized growth,[62],0.689 (active)
same,normalized growth,[63],0.97
same,normalized growth,[64],0.689
same,normalized growth,[65],0.97
same,normalized growth,[66],0.983
same,normalized growth,[67],0.565 (active)
same,normalized growth,[68],0.986
same,normalized growth,[69],0.753
same,normalized growth,[70],0.603 (active)
same,normalized growth,[71],0.861
same,normalized growth,[72],0.699
same,normalized growth,[73],0.975
same,normalized growth,[74],0.738
same,normalized growth,[75],0.747
same,normalized growth,[76],0.731
same,normalized growth,[77],0.981
same,normalized growth,[78],0.551 (active)
same,normalized growth,[79],0.979
same,normalized growth,[80],0.979
same,normalized growth,[81],0.954
same,normalized growth,[82],0.961
same,normalized growth,[83],0.981
